Data published in ChEMBL document CHEMBL1961873, “Compounds: GSK PKIS; Assays: Nanosyn kinase panel” (2012).

How the values were obtained:
[1] = biological target: Mitogen-activated protein kinase kinase kinase kinase 4 (Homo sapiens) (UniProt O95819); conditions: at 1 µM;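 also: reported figure is an averaged inhibition value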
[2] = biological target: Dual specificity mitogen-activated protein kinase kinase 1 (Homo sapiens) (UniProt Q02750); conditions: at 0.1 µM
[3] = biological target: Dual specificity mitogen-activated protein kinase kinase 1 (Homo sapiens) (UniProt Q02750); conditions: at 1 µM
[4] = biological target: Misshapen-like kinase 1 (Homo sapiens) (UniProt Q8N4C8); conditions: at 0.1 µM
[5] = biological target: Misshapen-like kinase 1 (Homo sapiens) (UniProt Q8N4C8); conditions: at 1 µM
[6] = biological target: T1, Serine/threonine-protein kinase 4 (Homo sapiens) (UniProt Q13043); conditions: at 0.1 µM
T1 sequence (whole entry): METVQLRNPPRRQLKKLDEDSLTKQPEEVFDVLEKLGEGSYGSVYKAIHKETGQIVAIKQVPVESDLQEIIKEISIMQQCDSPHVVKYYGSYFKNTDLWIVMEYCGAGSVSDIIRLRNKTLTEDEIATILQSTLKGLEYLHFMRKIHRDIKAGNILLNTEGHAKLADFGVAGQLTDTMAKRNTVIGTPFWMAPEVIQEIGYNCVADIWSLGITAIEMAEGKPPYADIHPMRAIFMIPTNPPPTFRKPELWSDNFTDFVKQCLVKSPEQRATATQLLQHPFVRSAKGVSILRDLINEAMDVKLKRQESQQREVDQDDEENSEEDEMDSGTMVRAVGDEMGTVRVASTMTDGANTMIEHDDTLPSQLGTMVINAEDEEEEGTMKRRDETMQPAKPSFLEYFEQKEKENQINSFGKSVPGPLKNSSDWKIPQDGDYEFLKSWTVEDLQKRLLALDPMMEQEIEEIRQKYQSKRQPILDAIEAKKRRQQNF

[7] = biological target: T1, Serine/threonine-protein kinase 4 (Homo sapiens); conditions: at 1 µM
[8] = biological target: T2, Serine/threonine-protein kinase 3 (Homo sapiens) (UniProt Q13188); conditions: at 0.1 µM
T2 sequence (whole entry): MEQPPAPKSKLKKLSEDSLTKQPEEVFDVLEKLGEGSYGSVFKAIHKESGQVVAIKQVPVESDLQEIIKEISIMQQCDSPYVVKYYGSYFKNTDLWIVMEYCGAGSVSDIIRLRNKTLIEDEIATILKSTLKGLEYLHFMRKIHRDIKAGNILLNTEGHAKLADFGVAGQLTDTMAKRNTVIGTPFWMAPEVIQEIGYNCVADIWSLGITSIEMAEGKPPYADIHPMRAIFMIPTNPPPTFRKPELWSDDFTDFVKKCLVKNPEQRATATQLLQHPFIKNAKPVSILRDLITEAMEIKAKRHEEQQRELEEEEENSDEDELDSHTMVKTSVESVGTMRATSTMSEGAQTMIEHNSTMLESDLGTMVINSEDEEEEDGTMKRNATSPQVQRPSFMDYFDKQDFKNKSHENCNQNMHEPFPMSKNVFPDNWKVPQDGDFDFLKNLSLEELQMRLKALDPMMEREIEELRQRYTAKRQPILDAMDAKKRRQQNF

[9] = biological target: T2, Serine/threonine-protein kinase 3 (Homo sapiens); conditions: at 1 µM
[10] = biological target: Serine/threonine-protein kinase 26 (Homo sapiens) (UniProt Q9P289); conditions: at 0.1 µM
[11] = biological target: Serine/threonine-protein kinase 26 (Homo sapiens) (UniProt Q9P289); conditions: at 1 µM
[12] = biological target: Serine/threonine-protein kinase PAK 1 (Homo sapiens) (UniProt Q13153); conditions: at 0.1 µM
[13] = biological target: Serine/threonine-protein kinase PAK 1 (Homo sapiens) (UniProt Q13153); conditions: at 1 µM
[14] = biological target: Serine/threonine-protein kinase PAK 2 (Homo sapiens) (UniProt Q13177); conditions: at 0.1 µM
[15] = biological target: Serine/threonine-protein kinase PAK 2 (Homo sapiens) (UniProt Q13177); conditions: at 1 µM
[16] = biological target: Serine/threonine-protein kinase PAK 3 (Homo sapiens) (UniProt O75914); conditions: at 0.1 µM
[17] = biological target: Serine/threonine-protein kinase PAK 3 (Homo sapiens) (UniProt O75914); conditions: at 1 µM
[18] = biological target: Serine/threonine-protein kinase PAK 5 (Homo sapiens) (UniProt Q9P286); conditions: at 0.1 µM
[19] = biological target: Serine/threonine-protein kinase PAK 5 (Homo sapiens) (UniProt Q9P286); conditions: at 1 µM
[20] = biological target: Serine/threonine-protein kinase PAK 6 (Homo sapiens) (UniProt Q9NQU5); conditions: at 0.1 µM;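 also: mean PAK6 inhibition reported from the GSK PKIS screen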

Chain of Mitogen-activated protein kinase kinase kinase kinase 4 (Homo sapiens) (O95819 2-1239 limits assumed): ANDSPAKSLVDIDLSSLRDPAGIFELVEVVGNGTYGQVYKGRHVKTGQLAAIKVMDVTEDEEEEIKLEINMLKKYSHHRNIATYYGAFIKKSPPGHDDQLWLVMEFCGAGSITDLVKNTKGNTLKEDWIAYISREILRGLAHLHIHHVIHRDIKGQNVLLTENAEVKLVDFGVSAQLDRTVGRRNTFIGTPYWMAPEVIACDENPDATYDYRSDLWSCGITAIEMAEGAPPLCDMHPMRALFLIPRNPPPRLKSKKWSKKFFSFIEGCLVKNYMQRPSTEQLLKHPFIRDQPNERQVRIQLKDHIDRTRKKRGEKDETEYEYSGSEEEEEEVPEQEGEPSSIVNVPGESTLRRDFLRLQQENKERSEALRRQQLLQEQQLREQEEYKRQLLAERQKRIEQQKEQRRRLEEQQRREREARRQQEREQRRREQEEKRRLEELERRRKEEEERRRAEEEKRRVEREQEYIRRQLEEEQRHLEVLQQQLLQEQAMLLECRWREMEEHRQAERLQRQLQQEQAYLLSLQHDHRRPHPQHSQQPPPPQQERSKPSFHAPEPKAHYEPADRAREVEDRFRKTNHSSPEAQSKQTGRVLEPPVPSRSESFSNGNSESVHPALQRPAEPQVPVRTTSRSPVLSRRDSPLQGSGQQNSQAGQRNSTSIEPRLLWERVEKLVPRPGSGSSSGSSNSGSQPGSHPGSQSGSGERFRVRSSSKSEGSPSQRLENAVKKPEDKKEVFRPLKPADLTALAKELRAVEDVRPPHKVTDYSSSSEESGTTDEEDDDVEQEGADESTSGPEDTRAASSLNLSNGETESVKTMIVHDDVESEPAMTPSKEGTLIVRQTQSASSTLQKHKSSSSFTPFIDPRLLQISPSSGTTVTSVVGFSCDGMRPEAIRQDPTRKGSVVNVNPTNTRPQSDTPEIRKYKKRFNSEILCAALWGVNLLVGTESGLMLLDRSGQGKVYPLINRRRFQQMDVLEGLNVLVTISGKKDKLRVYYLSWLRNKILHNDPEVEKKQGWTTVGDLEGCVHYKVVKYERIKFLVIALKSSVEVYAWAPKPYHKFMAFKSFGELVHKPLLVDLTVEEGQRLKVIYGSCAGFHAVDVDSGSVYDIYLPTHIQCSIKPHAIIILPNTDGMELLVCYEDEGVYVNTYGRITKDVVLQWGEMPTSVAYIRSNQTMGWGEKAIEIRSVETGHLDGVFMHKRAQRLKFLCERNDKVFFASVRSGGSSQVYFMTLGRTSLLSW
Chain of Dual specificity mitogen-activated protein kinase kinase 1 (Homo sapiens) (Q02750 whole entry): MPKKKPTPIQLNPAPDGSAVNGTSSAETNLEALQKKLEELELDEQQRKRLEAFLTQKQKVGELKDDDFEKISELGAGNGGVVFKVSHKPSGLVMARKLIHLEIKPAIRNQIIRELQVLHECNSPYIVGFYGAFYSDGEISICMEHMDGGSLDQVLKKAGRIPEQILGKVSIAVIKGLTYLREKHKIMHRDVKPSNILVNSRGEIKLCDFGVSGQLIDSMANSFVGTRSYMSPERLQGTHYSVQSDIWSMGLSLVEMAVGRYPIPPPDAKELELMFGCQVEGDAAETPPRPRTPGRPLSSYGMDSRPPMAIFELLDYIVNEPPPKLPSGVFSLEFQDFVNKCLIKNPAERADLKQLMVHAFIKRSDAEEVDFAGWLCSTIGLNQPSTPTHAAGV
Chain of Serine/threonine-protein kinase PAK 3 (Homo sapiens) (O75914 whole entry, looked up): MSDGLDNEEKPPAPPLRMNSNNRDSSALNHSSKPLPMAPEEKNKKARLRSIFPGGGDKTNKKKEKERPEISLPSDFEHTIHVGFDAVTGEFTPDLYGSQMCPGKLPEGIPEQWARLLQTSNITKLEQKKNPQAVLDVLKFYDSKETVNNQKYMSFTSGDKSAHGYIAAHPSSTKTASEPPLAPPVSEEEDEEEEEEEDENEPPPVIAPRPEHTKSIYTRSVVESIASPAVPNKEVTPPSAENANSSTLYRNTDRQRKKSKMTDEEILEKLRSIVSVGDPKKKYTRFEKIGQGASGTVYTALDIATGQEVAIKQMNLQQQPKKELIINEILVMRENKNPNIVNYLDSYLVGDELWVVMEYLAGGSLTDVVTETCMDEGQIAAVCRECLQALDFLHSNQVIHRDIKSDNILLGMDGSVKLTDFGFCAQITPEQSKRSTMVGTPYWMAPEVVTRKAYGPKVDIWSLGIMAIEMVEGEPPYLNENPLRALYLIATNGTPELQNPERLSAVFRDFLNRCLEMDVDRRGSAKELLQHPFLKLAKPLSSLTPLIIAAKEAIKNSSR
Chain of Serine/threonine-protein kinase 26 (Homo sapiens) (Q9P289 2-416 limits assumed): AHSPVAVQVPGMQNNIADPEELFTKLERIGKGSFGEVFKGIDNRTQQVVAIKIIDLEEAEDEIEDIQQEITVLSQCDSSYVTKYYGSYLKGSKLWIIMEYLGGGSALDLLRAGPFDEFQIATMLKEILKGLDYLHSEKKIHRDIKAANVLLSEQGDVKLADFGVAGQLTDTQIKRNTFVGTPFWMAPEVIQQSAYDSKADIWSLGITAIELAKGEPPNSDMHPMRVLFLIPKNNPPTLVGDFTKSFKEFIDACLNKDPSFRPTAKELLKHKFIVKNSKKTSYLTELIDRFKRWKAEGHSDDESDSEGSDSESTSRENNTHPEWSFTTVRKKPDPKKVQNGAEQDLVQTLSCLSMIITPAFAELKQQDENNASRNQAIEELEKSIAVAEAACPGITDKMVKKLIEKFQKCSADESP
Chain of Misshapen-like kinase 1 (Homo sapiens) (Q8N4C8 whole entry, looked up): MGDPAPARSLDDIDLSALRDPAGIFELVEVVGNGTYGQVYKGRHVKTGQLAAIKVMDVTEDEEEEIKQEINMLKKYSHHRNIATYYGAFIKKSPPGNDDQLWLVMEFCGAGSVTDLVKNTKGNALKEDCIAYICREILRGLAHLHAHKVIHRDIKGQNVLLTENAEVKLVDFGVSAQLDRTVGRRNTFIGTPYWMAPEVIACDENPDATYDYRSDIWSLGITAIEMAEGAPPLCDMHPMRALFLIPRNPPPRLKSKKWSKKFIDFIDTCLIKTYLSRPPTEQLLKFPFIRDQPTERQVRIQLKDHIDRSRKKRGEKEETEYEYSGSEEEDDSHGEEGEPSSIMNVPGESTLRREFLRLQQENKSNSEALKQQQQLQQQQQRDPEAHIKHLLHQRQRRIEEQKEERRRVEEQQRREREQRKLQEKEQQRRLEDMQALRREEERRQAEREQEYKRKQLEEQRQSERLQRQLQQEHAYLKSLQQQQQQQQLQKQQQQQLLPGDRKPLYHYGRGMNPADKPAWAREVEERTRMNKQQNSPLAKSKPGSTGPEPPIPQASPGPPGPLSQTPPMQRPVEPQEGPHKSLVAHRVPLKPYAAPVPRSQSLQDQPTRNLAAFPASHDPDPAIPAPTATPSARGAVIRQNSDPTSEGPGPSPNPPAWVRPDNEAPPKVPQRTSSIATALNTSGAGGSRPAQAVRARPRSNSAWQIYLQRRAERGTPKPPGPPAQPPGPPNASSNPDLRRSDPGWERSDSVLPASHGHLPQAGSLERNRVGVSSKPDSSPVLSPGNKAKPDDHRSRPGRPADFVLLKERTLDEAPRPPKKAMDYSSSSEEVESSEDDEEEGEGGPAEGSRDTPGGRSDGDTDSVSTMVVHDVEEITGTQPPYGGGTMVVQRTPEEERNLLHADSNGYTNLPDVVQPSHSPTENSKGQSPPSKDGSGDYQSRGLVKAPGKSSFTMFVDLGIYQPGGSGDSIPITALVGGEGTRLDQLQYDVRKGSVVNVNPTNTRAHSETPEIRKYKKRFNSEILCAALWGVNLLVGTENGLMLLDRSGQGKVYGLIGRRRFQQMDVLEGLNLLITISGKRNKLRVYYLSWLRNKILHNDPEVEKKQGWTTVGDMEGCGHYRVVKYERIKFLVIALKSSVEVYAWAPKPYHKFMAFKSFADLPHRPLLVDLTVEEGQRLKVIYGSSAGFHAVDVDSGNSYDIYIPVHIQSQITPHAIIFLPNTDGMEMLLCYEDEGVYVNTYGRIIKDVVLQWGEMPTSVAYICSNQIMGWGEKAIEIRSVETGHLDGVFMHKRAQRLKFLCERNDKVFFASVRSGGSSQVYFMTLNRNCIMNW
Chain of Serine/threonine-protein kinase PAK 5 (Homo sapiens) (Q9P286 whole entry, looked up): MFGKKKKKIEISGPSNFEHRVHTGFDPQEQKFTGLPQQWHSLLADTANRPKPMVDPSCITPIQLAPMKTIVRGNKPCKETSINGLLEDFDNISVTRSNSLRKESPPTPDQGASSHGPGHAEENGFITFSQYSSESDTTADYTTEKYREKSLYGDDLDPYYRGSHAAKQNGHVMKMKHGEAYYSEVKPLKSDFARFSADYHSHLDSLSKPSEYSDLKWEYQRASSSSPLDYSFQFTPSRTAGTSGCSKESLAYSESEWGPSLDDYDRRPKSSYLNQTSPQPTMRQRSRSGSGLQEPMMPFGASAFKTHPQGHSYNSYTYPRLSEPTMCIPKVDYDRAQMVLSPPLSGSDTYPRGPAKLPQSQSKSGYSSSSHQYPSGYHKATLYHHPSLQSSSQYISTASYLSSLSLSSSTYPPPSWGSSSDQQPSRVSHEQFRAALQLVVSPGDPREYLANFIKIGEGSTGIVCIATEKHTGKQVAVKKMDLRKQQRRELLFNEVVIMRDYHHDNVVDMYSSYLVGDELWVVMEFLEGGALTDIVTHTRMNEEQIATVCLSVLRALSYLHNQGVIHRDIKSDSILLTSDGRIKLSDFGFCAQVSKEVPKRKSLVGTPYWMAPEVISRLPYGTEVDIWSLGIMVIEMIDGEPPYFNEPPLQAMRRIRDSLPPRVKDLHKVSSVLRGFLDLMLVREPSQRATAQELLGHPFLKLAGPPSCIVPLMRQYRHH

Structure (SMILES)	inhibition [1]	inhibition [2]	inhibition [3]	inhibition [4]	inhibition [5]	inhibition [6]	inhibition [7]	inhibition [8]	inhibition [9]	inhibition [10]	inhibition [11]	inhibition [12]	inhibition [13]	inhibition [14]	inhibition [15]	inhibition [16]	inhibition [17]	inhibition [18]	inhibition [19]	inhibition [20]
CCCN1CCC(c2ccc(Nc3nc(Nc4cc(F)ccc4C(N)=O)c4cc[nH]c4n3)c(OC)c2)CC1	78.9%	9.27%	37.7%	21.8%	70.2%	10.6%	43.9%	5.71%	13.8%	-0.72%	0.06%	5.31%	3.04%	1.19%	2.08%	4.32%	5.21%	1.36%	22.6%	-9.18%
COC(=O)c1sc(-n2cnc3cc(OC)c(OC)cc32)cc1OCc1ccccc1C(F)(F)F	10.1%	5.37%	4.96%	5.47%	11.2%	4.68%	9.69%	5.78%	9.15%	-1.48%	0.54%	7.38%	9.12%	1.91%	1.84%	3.84%	4.18%	-1.22%	-4.74%	-7.92%
O=C(Nc1n[nH]c2cc(-c3ccc(F)cc3)ccc12)C1CC1	70.1%	3.48%	3.42%	16.2%	56%	2.34%	4.72%	2.91%	4.55%	-1.43%	-1.27%	5.64%	5.57%	1.33%	0.78%	3.25%	3.1%	4.4%	-1.87%	2.33%
Nc1nc(-c2ccc(F)cc2)c(-c2ccc3ncccc3n2)s1	61.8%	6.1%	4.31%	13.2%	47.9%	6.16%	6.98%	7.16%	5.82%	0.24%	9.07%	6.29%	6.35%	1.67%	2.07%	5.1%	5.56%	2.84%	4.21%	1.6%
COc1ccc2c(-c3ccnc(Nc4cccc(OC(F)(F)F)c4)n3)cnn2n1	11.5%	6.37%	6.2%	5.92%	10.5%	8.73%	9.62%	9.08%	9.55%	-1.2%	-3.1%	8.76%	7.47%	4.37%	2.6%	5.69%	5.05%	8.06%	5.84%	5.76%
CC1=C(C(=O)Nc2cc(Cl)c3[nH]ncc3c2)C(c2ccc(C(F)(F)F)cc2)CC(=O)N1 (stereo not given)	10.2%	9.84%	35.5%	4.68%	9.18%	3.11%	5.19%	1.89%	4.7%	0.06%	8.39%	3.76%	4.55%	0.71%	2.32%	4.06%	3.69%	0.42%	4.84%	-4.08%
Nc1nc(-c2cccc(Cl)c2)c(-c2ccc3ncccc3n2)s1	60.1%	5.85%	5.35%	10.7%	46.9%	5.29%	7.53%	5.84%	7.74%	-1.9%	-1.1%	6.12%	6.28%	2.17%	1.78%	3.01%	6.05%	1.62%	-3.64%	3.19%
CC(C)COC(=O)c1ccc2c(c1)/C(=C/Nc1ccc(S(N)(=O)=O)cc1)C(=O)N2	65.3%	3.79%	33.7%	10.3%	53.8%	46.2%	81.5%	34%	77.9%	-0.24%	10.7%	-0.34%	1.52%	-2.84%	0.1%	-2.65%	-0.22%	-0.7%	5.79%	11.9%
Cc1cccc(Nc2ncc(-c3ccccc3)o2)c1	14.1%	2.53%	2.53%	2.9%	10.2%	1.44%	4.08%	1.8%	4.97%	0.69%	1.87%	-2.05%	3.35%	0.94%	2.06%	2.83%	5.76%	1.42%	10.2%	-4.69%
CC(=O)Nc1cccc(C#Cc2cncnc2Nc2ccc(OCc3cccc(F)c3)c(Cl)c2)c1	2.59%	2.07%	3.13%	2.21%	3.87%	3.97%	5.79%	4.97%	2.1%	1.4%	-0.92%	3.48%	6.05%	2.19%	1.41%	2.92%	3.79%	-5.54%	1.62%	2.97%
COc1cccc(-c2c[nH]c3c(N/N=C/c4ccncc4)ncnc23)c1	74.5%	1.76%	6.21%	17.5%	61.9%	5.59%	15.2%	4.97%	13.2%	2.3%	20.3%	2.35%	1.11%	0.94%	0.74%	1.83%	2.84%	0.46%	0.73%	5.9%
[O-][S+]1CCN(Cc2ccc(-c3ccc4ncnc(Nc5ccc(OCc6cccc(F)c6)c(Cl)c5)c4c3)o2)CC1	9.56%	5.35%	4.93%	7.98%	8%	6.28%	8.16%	8.11%	9.49%	0.51%	2.07%	8.29%	11.2%	2.04%	2.89%	6.22%	5.6%	3.4%	2.31%	-2.88%
COc1ccc2[nH]c3c4[nH]c5ccc(OC)cc5c4c4c(c3c2c1)C(=O)NC4=O	88.4%	4.86%	7.06%	81.3%	84.8%	13%	42%	14.2%	42.4%	4.27%	14%	5.41%	7.72%	1.43%	3.51%	4%	5.61%	5.43%	4.46%	4.49%
CN1CCC(n2cnc(-c3ccc(F)cc3)c2-c2ccnc(Nc3ccccc3)n2)CC1	41.2%	3.25%	4.26%	8.59%	41.2%	3.25%	6.2%	1.1%	3.6%	0.76%	5.17%	1.24%	4.02%	0.86%	-0.38%	2.18%	2.38%	-3.93%	4.44%	-9.85%
CCn1c(-c2nonc2N)nc2c(C#CC(C)(C)O)ncc(OC3CCNCC3)c21	6.21%	1.98%	3.44%	4.48%	5.83%	1.6%	4.54%	3.55%	6.04%	0.64%	4.19%	2.8%	8.91%	1.98%	13.5%	2.99%	8.39%	34.6%	80.1%	14.6%
COc1cccc(-n2ncc3c(N/N=C/c4ccc(F)cc4)ncnc32)c1	21.2%	4.9%	3.13%	7.39%	17.2%	7.56%	9.41%	9.36%	9.98%	-1.54%	-2.12%	4.83%	7.12%	2.32%	2.24%	4.66%	4.91%	9.72%	5.66%	3.88%
CCn1c(-c2nonc2N)nc2ccccc21	22.5%	4.06%	4.74%	5.52%	13.2%	5.56%	7.11%	6.31%	5.79%	-1.3%	-1.31%	5%	6.81%	3.34%	2.08%	1.86%	4.13%	5.02%	8.78%	0.13%
